Results as given in PubChem BioAssay AID2320 (National Center for Advancing Translational Sciences (NCATS), 2010).
Records with an inconclusive call do not appear. Values without a mark were called inactive. Activity calls are given as the source filed them. Calls come from the whole dose curve.

Experiment: A qHTS for Small Molecule Inhibitors of Shiga Toxin (Confirmatory); note: nearly all actives have a fitted effect of over 75% in size; for activity, positive = inhibition of toxin: 0% is about no effect
Details: Cell-based Shiga toxin protection reporter assay; series mostly up to 38.3 µM; activity, positive = inhibition of toxin: at the top concentration
Potency is the fitted concentration of half-maximal effect.

SMILES | activity, positive = inhibition of toxin | Potency
COc1ccc(-c2cnc[nH]2)cc1 | 15.5% | 
Cc1cc(C)n(-c2nc(SCCN(C)C)c3c4c(sc3n2)COC(C)(C)C4)n1 | -33.6% | 
Cc1c(NC(=O)c2ccc3c(c2)OCO3)cccc1-c1nc2ccccc2o1 |  | 20 µM (active)
COc1ccccc1N(CCC#N)C(=O)CSc1nc(-c2ccccc2)cn1N | 28.7% | 
Cc1cc(N/C=C\c2nnnn2-c2ccccc2)no1 |  | 22.5 µM (active)
CCOc1cc(S(=O)(=O)N2CCN(Cc3ccccc3)CC2)ccc1Br | -26.4% | 
Cc1ccc(N/C(C(Cl)=C(Cl)Cl)=C(/Cl)[N+](=O)[O-])c(C)c1 | -15.4% | 
Cc1cc(C)nc(Sc2ccc3nnnn3n2)n1 |  | 28.3 µM (active)
C=CCn1c(=S)[nH]c2cc(-c3ccccc3)sc2c1=O |  | 0.0113 µM (active)
Cc1ccc2c(N)[nH]nc2n1 | -50.9% | 
CC1(C)Cc2c(cnn2-c2ccccc2)C(NC(=O)CCN2CCCCO2)C1 (stereo unspecified) | 20.1% | 
Cc1ccc(C(=O)CSc2nnnn2C(C)C)c(C)c1 |  | 0.449 µM (active)
CCCCc1ccc(NS(=O)(=O)N(C)C)cc1 | 22.2% | 
Cc1cc(C)c2c(n1)SCC(=O)N2CC(=O)Nc1ccc(C)c(C)c1 |  | 0.449 µM (active)
COc1ccccc1C(=O)Nc1nnc(SCC(=O)Nc2ccc3c(c2)oc2ccccc23)s1 |  | 3.18 µM (active)
CC(=O)c1ccc(NC(=O)C(C)Sc2nnc(C3CCCCC3)o2)cc1 (stereo unspecified) | -2.82% | 
COc1ccc2nc3cc(Cl)ccc3c(NCCCN3CCN(CCCNc4c5ccc(Cl)cc5nc5ccc(OC)cc45)CC3)c2c1 | -9.56% | 
Cc1cc(OCC(=O)NCc2ccccn2)cc(C)c1Br | -1.75% | 
CCOC(=O)N1CCN(C(=O)CCC(=O)c2ccc(OCC)cc2)CC1 | 5.96% | 
Cc1cnc(NC(=O)c2ccc(-c3nc4ccccc4s3)o2)s1 |  | 17.9 µM (active)
COc1ccc2nc(SCC(=O)Nc3ccc4c(c3)CCC4)[nH]c2c1 | 41.5% | 
